From PubChem BioAssay come the findings set out here.

Molecules are shown by their SMILES. Unmarked numbers belong to inactive results. The rule behind the calls is not given here.

This experiment in a line: blockers of DNA damage checkpoint Chk1 activation – imaging, HeLa, hydroxyurea, phospho-Chk1 antibody, percent positive cells, primary screen (AID 1186). The note with it: hydroxyurea-induced phospho-Chk1 immunofluorescence imaging, higher = more signal.
With `CC(C)(C)N1CC=CC23O[C@@H]4/C=C\CCCOC(=O)C4[C@H]2C(=O)N(CCCCCO)[C@@H]3C1=O` (stereo partly drawn), the z-score was 0.395. The figure for `COCCCNC(=O)[C@@]1(CCS(=O)(=O)c2ccccc2)COC(c2ccc(OCCCO)cc2)=N1` is 0.103; for `O=C1NC(=O)C2C1C=CC(C(O)c1ccc(B(O)O)cc1)N2Nc1ccc(Cl)cc1Cl` (stereo not drawn) it is 0.549; for `CCOc1cc(C(O)C2C=CC3C(=O)N(c4ccccc4)C(=O)C3N2Nc2ccccc2F)ccc1O` (stereo not drawn) it is -0.379. With `O=C1OCCC=C[C@H]2OC34C=CCN(c5ccc6ccccc6c5)C(=O)[C@H]3N(CCO)C(=O)[C@@H]4C12` (stereo partly drawn) the figure was 0.8. Consider `CN(C)CCCNC(=O)[C@@]1(Cc2ccccc2I)c2ccccc2C(=O)N(C2CCCCC2)[C@H]1c1ccc(CO)cc1`, for which the z-score was -0.332. The figure for `COc1ccc(C#Cc2ccc3c(c2)[C@]2(C(=O)N3)[C@H](C(=O)O)[C@H]3C(=O)O[C@H](c4ccccc4)[C@H](c4ccccc4)N3[C@@H]2c2ccccc2OCCO)cc1` is 0.135. For the molecule `COCCOC(=O)N1C(=O)[C@@]2(c3cc(C#CC4(O)CCCCCC4)ccc31)[C@H](c1ccc(O)cc1)N1[C@H](c3ccccc3)[C@H](c3ccccc3)OC(=O)[C@H]1[C@@H]2C(=O)N1CCCCCCC1`, the z-score was -0.0596. The figure for `[N-]=[N+]=Nc1ccccc1[C@@H]1OC(c2ccc(OCCCO)cc2)=N[C@]1(Cc1ccccc1)C(=O)NCCN1CCOCC1` is -0.437; for `CCCCC(O)C1C=CC2C(=O)N(c3ccccc3)C(=O)C2N1Nc1ccccc1` (stereo not drawn) it is 0.385; for `CC=CC(O)C1C=CC2C(=O)NC(=O)C2N1Nc1ccc(Cl)cc1Cl` (stereo not drawn) it is 1.3.

With `COC(=O)[C@H](Cc1ccccc1)N1CC2=CCCC=C[C@@H]2[C@H]1[C@H](O)Cc1ccccc1`, the z-score was -0.359.

Take `Cc1ccc(S[C@]2(C(=O)NC(C)C)CC(=O)N(C3CCCCC3)[C@@H]2c2ccc(CO)cc2I)cc1`: the z-score is 0.243.

In the case of `CCCNC(=O)[C@@]1(c2ccc([N+](=O)[O-])cc2)CC(=O)N(C(C)C)[C@@H]1c1ccc(CO)cc1`, the z-score is -0.102. With `COC(=O)[C@@]1(Cc2ccc(OC)cc2)[C@H]2c3cc(C(=O)N(C)C)[nH]c3C[C@H]2CN1C(=O)c1ccccc1` the figure was -0.041; with `O=C1N(CCS(=O)(=O)c2ccccc2)c2ccccc2C[C@]12N=C(c1ccc(OCCCO)cc1)O[C@@H]2c1ccccc1`, -0.36; with `CC1=C([C@H](O)CCc2ccccc2)[C@H](CO)n2c(=O)n(-c3ccccc3)c(=O)n2C1`, -0.773. With `O=C1O[C@H](Cc2ccccc2)[C@@H]2[C@H]3C=CCCC=C3CN2[C@H]1Cc1ccc(O)cc1` the figure was 0.167; with `CN(C)c1ccc(C(O)C2C=CC3C(=O)N(Cc4ccccc4)C(=O)C3N2n2cnnc2)cc1` (stereo not drawn), -1.39. The figure for `COC(=O)[C@@]1(Cc2ccc(F)cc2)[C@H]2c3cc(C(=O)N(C)C)n(CCc4ccc(O)c(O)c4)c3C[C@H]2CN1C(=O)c1ccccc1` is -0.361. As to `CCCC[C@H]1C[C@@H]1[C@@H]1N(C(C)=O)[C@H](c2cccc(OC)c2)CC12CC2`, the z-score is 0.368.

On to `CC(=O)OCC1C2CC[C@H]3C(OCc4ccc(F)cc4C(F)(F)F)OC[C@]4(C)[C@H]3C2=C(CN4C(=O)OC(C)(C)C)[C@H](C)C1COC(C)=O` (stereo partly drawn), for which the z-score is 0.657.

Take `COc1ccccc1CN1C(=O)c2ccccc2[C@](Cc2ccccc2I)(C(=O)NCC(C)C)[C@@H]1c1ccc(CO)cc1`: the z-score was -0.287. Regarding `C[N+](C)(C)CCCC[C@@H]1NC(=O)[C@@H]2C[C@H](C(=O)NCc3ccc(F)cc3)[C@H](c3ccc(O)cc3)N2C1=O`, the z-score was 0.0551. `CN1C(=O)C2C(C1=O)C1C=C(CCCO)C2C(C2CC2)N1Cc1cccc(OC(F)(F)F)c1` (stereo not drawn): the z-score was 0.0426. With `COC(=O)[C@@]1(Cc2ccccc2)[C@H]2c3cc(C(=O)N(C)C)n(Cc4ccc(S(C)(=O)=O)cc4)c3C[C@H]2CN1C(=O)c1ccccc1` the figure was 0.492; with `O=C1c2ccccc2[C@@]2(Cc3ccccc3N(Cc3ccccc3)C2=O)[C@H](c2ccc(CO)cc2)N1Cc1ccccc1Cl`, -0.0672. With `O=C1C[C@@](C(=O)NCc2ccccc2)(c2ccc([N+](=O)[O-])cc2)[C@@H](c2ccc(CO)cc2)N1C1CCCCC1` the figure was -0.53.
